Source: PubChem BioAssay (several laboratories)
KKLEB tox: reduces viability of KKLEB cystic fibrosis airway cells; KKLEB CF airway cells viability, ATPlite luminescence, overnight; hits give low values; cells stimulated with P. aeruginosa culture filtrate; activity change (cytotoxicity), % at 5 µM; 360,000 compounds, 0.36% hits; AID 602141;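 active = corrected activity change at or below -50% at 5 µM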
TRPM1 prom inh: MITF TRPM1 promoter inhibition in SK-MEL-5 cells; SK-MEL-5 TRPM1 promoter luciferase, 24 h; inhibition, % at 12.5 µM; 330,000 compounds, 0.83% hits; AID 488899;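 active = mean inhibition across replicates of 60% or more, whatever share of single replicates reaches that level; inconclusive = some that reach 60%, reason not given; inactive = mean inhibition across replicates below 60%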
Shn3 inh set2: Schnurri-3 reporter inhibition in Clone20 osteoblasts; Clone20 osteoblast Shn3 3'UTR firefly luciferase, 24 h; inhibition, % at 12.5 µM; 360,000 compounds, 0.52% hits;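 active = mean inhibition of at least 75% with every replicate also reaching 75%; inconclusive = mean inhibition at least 75% but some replicate below; inactive = mean inhibition below 75%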;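 also: 0% = median of neutral control wells and 100% = pilot-screen positive control compound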
LMP1 NFkB inh: inhibitors of Epstein-Barr LMP1-induced NF-kappaB reporter; LMP1-induced NF-kappaB luciferase reporter cells, luminescence; inhibition, % at 12.5 µM; 350,000 compounds, 0.69% hits; in the data active = inhibition above about 41%; inconclusive = no clear call, values can overlap the other calls;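 also: 0% = neutral control wells and 100% = reference inhibitor control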
Peg3 prom inh: inhibitors of Peg3 promoter | HeLa PEG-Prom luciferase reporter, luminescence, overnight | inhibition, % at 20 µM | 360,000 compounds, 1.7% hits;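 active = inhibition of at least 50% at 20 µM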
CF NFkB inh: cystic fibrosis NF-kB activation inhibition; KKLEB NF-kB-GFP reporter, PAF-induced, GFP fluorescence overnight; 360,000 compounds, 0.86% hits; inhibition, % at 5 µM;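 active = at least 50% inhibition at 5 µM, scaled per plate between neutral and stimulator controls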;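 also: PAF is a Pseudomonas aeruginosa culture filtrate used as stimulus; plate controls were PAF-stimulated DMSO wells for no effect and unstimulated DMSO wells for full effect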
Numbers without * were called inactive. Shown are actives, neighbours in structure and some others; about 2.9% of the full set was active somewhere.

What do the screens show for `CCN(CC)c1ccc(-c2nn3c(-c4ccccc4OC)nnc3s2)cc1`?
KKLEB tox: -47.6; TRPM1 prom inh: 49.1; Shn3 inh set2: 41.7; LMP1 NFkB inh: -16.8; Peg3 prom inh: 21.5; CF NFkB inh: 53.3*

Results for c1coc(-c2ccc3nncn3c2)c1 ?
KKLEB tox: 15.3; Shn3 inh set2: 9.8; Peg3 prom inh: -10.3; CF NFkB inh: -10.4

What do the screens show for `O=C(NC1CCCCC1)N1CCN(c2ccc([N+](=O)[O-])cc2)CC1`?
KKLEB tox: -6.0; TRPM1 prom inh: 14.6; Shn3 inh set2: 59.8; LMP1 NFkB inh: 75.3*; Peg3 prom inh: 4.4; CF NFkB inh: -25.5

How did CC(C)CN(C(=O)CCNC(=O)c1ccc(Cl)cc1)C1CCS(=O)(=O)C1 (stereo not drawn) do in these assays?
KKLEB tox: 10.1; TRPM1 prom inh: 1.0; Shn3 inh set2: -27.8; LMP1 NFkB inh: -2.3; Peg3 prom inh: 11.8; CF NFkB inh: -8.4

Results for CN(C[C@H](Cc1ccccc1)N(C[C@H](c1ccccc1)N(CCc1ccccc1)N=O)N=O)N=O ?
KKLEB tox: -12.1; TRPM1 prom inh: 0.8; Shn3 inh set2: 87.0*; LMP1 NFkB inh: 0.7; Peg3 prom inh: 7.8; CF NFkB inh: -3.9

What do the screens show for `CC(=O)NCCNc1nc2cc(-c3ccc(Cl)cc3C)sc2c(=O)n1C`?
KKLEB tox: 3.0; Shn3 inh set2: 0.3; Peg3 prom inh: -18.7; CF NFkB inh: -10.1

How did CC(C)(C)OC(=O)C[C@@H]1C/C=C\C[C@H](CC(=O)NCCO)C(=O)N2CCC[C@H]2COC1=O do in these assays?
KKLEB tox: 8.8; TRPM1 prom inh: -5.3; Shn3 inh set2: -8.4; LMP1 NFkB inh: 3.1; Peg3 prom inh: -6.1; CF NFkB inh: 7.8

What do the screens show for `CCCCn1c(=N)n(CC(O)COc2cccc(C)c2)c2ccccc21` (stereo not drawn)?
KKLEB tox: -8.7; TRPM1 prom inh: 0.6; Shn3 inh set2: 77.2; LMP1 NFkB inh: -5.8; Peg3 prom inh: 69.7*; CF NFkB inh: 5.0

Results for COc1ccc(C)cc1NC(=O)NC1CC(=O)N(c2ccc3c(c2)OCCO3)C1 (stereo not drawn) ?
KKLEB tox: 1.5; Shn3 inh set2: 15.7; LMP1 NFkB inh: 9.8; Peg3 prom inh: 1.8; CF NFkB inh: 2.6

What do the screens show for `O=C1N(c2ccccc2)C[C@@H]2C[C@@H](c3cccs3)N3CCC[C@@]123`?
KKLEB tox: 13.1; TRPM1 prom inh: 3.0; Shn3 inh set2: 47.9; LMP1 NFkB inh: 0.3; Peg3 prom inh: 72.9*; CF NFkB inh: -3.3

How did Cn1c(N=Nc2ccccc2)nc2ccccc21 do in these assays?
KKLEB tox: -53.2*; TRPM1 prom inh: 13.9; Shn3 inh set2: -13.2; LMP1 NFkB inh: 1.9; Peg3 prom inh: -208.9; CF NFkB inh: -21.3

Results for Cc1nnc(NC(=O)CSc2nc(CC(C)C)nc3c2c(=O)n(C)c(=O)n3C)s1 ?
KKLEB tox: 0.4; TRPM1 prom inh: 5.5; Shn3 inh set2: 21.5; LMP1 NFkB inh: 2.1; Peg3 prom inh: 4.7; CF NFkB inh: 12.0

How did COc1cc(/C=C/C(=O)N2CCN(C(=O)/C=C/c3cc(OC)c(OC)c(OC)c3)CC2)cc(OC)c1OC do in these assays?
KKLEB tox: -0.6; TRPM1 prom inh: 15.0; Shn3 inh set2: -9.4; LMP1 NFkB inh: -7.7; Peg3 prom inh: -14.9; CF NFkB inh: -12.8

How did Cc1ccc(Cn2ncc(Cl)c(Cl)c2=O)cc1 do in these assays?
KKLEB tox: 14.8; TRPM1 prom inh: inconclusive; Shn3 inh set2: 72.0; LMP1 NFkB inh: -94.2; Peg3 prom inh: 103.9*; CF NFkB inh: 10.8

How did O=C(Nc1ccc(Cl)c(Cl)c1)Nc1nnc(CC2=CCCCC2)s1 do in these assays?
KKLEB tox: -12.2; TRPM1 prom inh: 29.6; Shn3 inh set2: 47.4; LMP1 NFkB inh: 70.9*; Peg3 prom inh: 23.7; CF NFkB inh: 36.2

How did COC(=O)c1[nH]c2ccccc2c1NC(=O)CN1CCN(C/C=C/c2ccccc2)CC1 do in these assays?
KKLEB tox: -18.3; TRPM1 prom inh: 20.6; Shn3 inh set2: 26.4; LMP1 NFkB inh: 4.8; Peg3 prom inh: 18.9; CF NFkB inh: 2.9

Results for COc1ccc(CN2C(=O)C(CC(=O)NCc3ccco3)CC(C(=O)N(C(C)C)C(C)C)=C2C)cc1 (stereo not drawn) ?
KKLEB tox: -7.1; Shn3 inh set2: -35.1; LMP1 NFkB inh: 0.1; Peg3 prom inh: 1.7; CF NFkB inh: 11.2
